Experimental data: PubChem BioAssay (NCI)
Compounds without any hit were thinned out: in the full panel of roughly 79,000, 15% have a hit. Activity calls are given as the source filed them. No stated cut-off is given here; in the data, active means growth inhibition above about 70%; inactive means the rest.

What was measured:
[1] = NCI Yeast Anticancer Drug Screen. Data for the mec2-1 strain (AID 157); details: S. cerevisiae mec2-1 strain, stronger effect = higher value
Method in brief: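 Growth inhibition is read against vehicle-treated controls after compound exposure of the mec2-1 yeast strain, which is defective in DNA damage repair or cell cycle control.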

[2] = NCI Yeast Anticancer Drug Screen. Data for the rad14 strain (AID 159);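 further: 0% = growth of vehicle-treated control cultures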; details: S. cerevisiae rad14 strain growth inhibition, stronger effect = higher value
Method in brief: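 Growth inhibition vs vehicle controls; genetically altered yeast strain (DNA damage repair defect) treated with test compounds.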

[3] = NCI Yeast Anticancer Drug Screen. Data for the sgs1 mgt1 strain (AID 161);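 further: 0% = growth of cultures given vehicle only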; details: S. cerevisiae sgs1 mgt1 strain, stronger effect = higher value
Method in brief: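 Growth of a repair-deficient yeast mutant was monitored after compound treatment and expressed as inhibition relative to vehicle-treated cultures.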

[4] = NCI Yeast Anticancer Drug Screen. Data for the CLN2oe strain (AID 163);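 further: 0% = growth of vehicle-only control cultures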; details: S. cerevisiae CLN2oe strain, stronger effect = higher value
Method in brief: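 Compound-treated yeast; growth vs vehicle ctrl = % inhibition. Genetically altered strain (cell-cycle control).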

[5] = NCI Yeast Anticancer Drug Screen. Data for the cln2 rad14 strain (AID 165);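 further: 0% = growth equal to vehicle treated cultures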; details: S. cerevisiae cln2 rad14 strain, stronger effect = higher value
Method in brief: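 Growth inhibition, relative to vehicle-treated controls, is the read-out. The test organism is a yeast strain with defined genetic alterations, cln2 rad14.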

[6] = NCI Yeast Anticancer Drug Screen. Data for the bub3 strain (AID 167); details: S. cerevisiae bub3 mutant strain, stronger effect = higher value
Method in brief: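 Readout: yeast growth inhibition, expressed relative to vehicle-only wells. The test organism is a mutant strain from a panel with lesions in DNA repair or checkpoint genes.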

[7] = NCI Yeast Anticancer Drug Screen. Data for the wt2 strain (AID 169);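 further: 0% = growth of vehicle-treated yeast cultures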; details: S. cerevisiae wt2 strain growth inhibition, stronger effect = higher value
Method in brief: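 Compound exposure of yeast; growth compared with vehicle controls; inhibition reported.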

[8] = NCI Yeast Anticancer Drug Screen. Data for the mlh1 strain (AID 171);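 further: 0% = growth of vehicle-treated control cultures of the same strain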; details: S. cerevisiae mlh1 strain growth inhibition, stronger effect = higher value
Method in brief: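 Compounds are applied to a genetically altered yeast strain, and its growth is compared with that of vehicle-treated cultures to give percent inhibition.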

[9] = NCI Yeast Anticancer Drug Screen. Data for the sgs1 strain (AID 173);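 further: 0% = growth of vehicle-only control cultures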; details: S. cerevisiae sgs1 mutant, stronger effect = higher value
Method in brief: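 Compounds applied to genetically altered yeast; growth compared with vehicle-treated cultures to give % inhibition.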

[10] = NCI Yeast Anticancer Drug Screen. Data for the mlh1 rad18 strain (AID 175); details: S. cerevisiae mlh1 rad18 strain growth inhibition, stronger effect = higher value
Method in brief: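 Cells of a genetically altered yeast strain, deficient in DNA damage repair, were treated with compound. Their growth was then compared with that of vehicle-treated cultures to give inhibition.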

[11] = NCI Yeast Anticancer Drug Screen. Data for the rad18 strain (AID 177); details: S. cerevisiae rad18 mutant growth inhibition, stronger effect = higher value
Method in brief: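 Compounds are applied to a repair-deficient yeast strain, and growth is compared with that of vehicle-treated cultures to give percent inhibition.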

[12] = NCI Yeast Anticancer Drug Screen. Data for the rad52 strain (AID 147);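 further: 0% = growth of vehicle-treated control cultures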; details: S. cerevisiae rad52 mutant growth inhibition, stronger effect = higher value
Method in brief: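 DNA repair-defective yeast; compound exposure; growth scored against vehicle controls.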

[13] = NCI Yeast Anticancer Drug Screen. Data for the wt1 strain (AID 149);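 further: 0% = growth of vehicle-treated wt1 cultures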; details: S. cerevisiae wt1 strain (SPY 50644) growth inhibition, stronger effect = higher value
Method in brief: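 Growth inhibition read against vehicle controls after compound exposure of the wt1 yeast strain.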

[14] = NCI Yeast Anticancer Drug Screen. Data for the rad50EPP+ strain (AID 151);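 further: 0% = growth of vehicle-treated control cultures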; details: S. cerevisiae rad50 mutant strain, stronger effect = higher value
Method in brief: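 rad50EPP+ yeast treated with test compounds. Readout: growth vs vehicle control.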

[15] = NCI Yeast Anticancer Drug Screen. Data for the mgt1 strain (AID 153); details: S. cerevisiae mgt1 mutant growth inhibition, stronger effect = higher value
Method in brief: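 Growth inhibition relative to vehicle controls was scored for the mgt1 yeast strain after compound exposure.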

[16] = NCI Yeast Anticancer Drug Screen. Data for the rad50 strain (AID 155);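 further: 0% = growth of vehicle-only cultures of the same strain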; details: S. cerevisiae rad50 strain growth inhibition, stronger effect = higher value
Method in brief: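 Readout: growth inhibition relative to vehicle-treated cultures. Compound exposure was carried out in a genetically defined yeast strain deficient in DNA damage repair.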

[17] = at 5.0 µM (retest, dose inferred, filed as 0.5)
[18] = at 50.0 µM (retest, dose inferred, filed as 5.0)

Measured: growth inhibition

CCCCCCCCCCCCCCCCCCNC(=S)/N=C/c1c(O)c2ccccc2[nH]c1=O
active: [3]; at 50.0 µM 86.5% | [6]; at 50.0 µM 72.3%
inactive: [1]; [17] -5% | [1]; at 11.0 µM -3% | [1]; at 33.0 µM 2% | [1]; [18] 27% | [1]; at 50.0 µM 6.6% | [1]; at 100.0 µM -1% | [2]; at 1.2 µM 1% | [2]; at 3.7 µM 1% | [2]; at 11.0 µM 0% | [2]; at 33.0 µM 4% | [2]; at 100.0 µM 4% | [3]; [17] 4% | [3]; [18] 26% | [4]; at 1.2 µM -4% | [4]; at 3.7 µM -3% | [4]; at 11.0 µM 2% | [4]; at 33.0 µM -7% | [4]; at 100.0 µM 3% | [5]; [17] -7% | [5]; [18] 16% | [5]; at 50.0 µM -24% | [6]; at 1.2 µM -4% | [6]; at 3.7 µM -4% | [6]; [17] -25% | [6]; at 11.0 µM -2% | [6]; at 33.0 µM -5% | [6]; [18] 69% | [6]; at 100.0 µM 26% | [7]; at 1.2 µM -3% | [7]; at 3.7 µM -1% | [7]; at 11.0 µM -2% | [7]; at 33.0 µM 4% | [7]; at 100.0 µM 20% | [8]; at 1.2 µM 0% | [8]; at 3.7 µM -2% | [8]; at 11.0 µM -3% | [8]; at 33.0 µM -4% | [8]; at 100.0 µM -4% | [9]; at 1.2 µM 0% | [9]; at 3.7 µM 3% | [9]; at 11.0 µM 6% | [9]; at 33.0 µM 11% | [9]; at 100.0 µM 23% | [10]; [17] 9% | [10]; [18] 28% | [10]; at 50.0 µM 58.4% | [11]; at 1.2 µM 2% | [11]; at 3.7 µM 4% | [11]; at 11.0 µM 6% | [11]; at 33.0 µM 22% | [11]; at 100.0 µM 25%

CCN(CC)CCNc1ccc2nc(C)n3c4ccc(O)cc4c(=O)c1c23
active: [12]; at 3.7 µM 74% | [12]; at 11.0 µM 89% | [12]; at 33.0 µM 91% | [12]; at 100.0 µM 93% | [16]; at 3.7 µM 73% | [16]; [17] 91% | [16]; at 11.0 µM 84% | [16]; at 33.0 µM 91% | [16]; [18] 91% | [16]; at 100.0 µM 92% | [10]; at 50.0 µM 78.4%
inactive: [12]; at 1.2 µM 40% | [13]; at 1.2 µM -2% | [13]; at 3.7 µM -4% | [13]; at 11.0 µM -2% | [13]; at 33.0 µM 0% | [13]; at 100.0 µM 2% | [14]; at 1.2 µM 5% | [14]; at 3.7 µM 15% | [14]; at 11.0 µM 24% | [14]; at 33.0 µM 38% | [14]; at 100.0 µM 39% | [15]; at 1.2 µM 3% | [15]; at 3.7 µM 0% | [15]; at 11.0 µM 3% | [15]; at 33.0 µM 1% | [15]; at 100.0 µM 2% | [16]; at 1.2 µM 42% | [16]; at 50.0 µM -0.45% | [1]; at 1.2 µM -1% | [1]; at 3.7 µM 10% | [1]; [17] 15% | [1]; at 11.0 µM 3% | [1]; at 33.0 µM 14% | [1]; [18] 15% | [1]; at 50.0 µM 26.9% | [1]; at 100.0 µM 28% | [2]; at 1.2 µM -1% | [2]; at 3.7 µM 2% | [2]; at 11.0 µM 3% | [2]; at 33.0 µM 8% | [2]; at 100.0 µM 13% | [3]; [17] 18% | [3]; [18] 18% | [3]; at 50.0 µM 0.15% | [4]; at 1.2 µM -1% | [4]; at 3.7 µM 2% | [4]; at 11.0 µM -1% | [4]; at 33.0 µM 3% | [4]; at 100.0 µM -2% | [5]; [17] 28% | [5]; [18] 28% | [5]; at 50.0 µM 18.6% | [6]; at 1.2 µM -3% | [6]; at 3.7 µM -19% | [6]; [17] 39% | [6]; at 11.0 µM -1% | [6]; at 33.0 µM -5% | [6]; [18] 39% | [6]; at 50.0 µM -3.85% | [6]; at 100.0 µM 3% | [7]; at 1.2 µM 0% | [7]; at 3.7 µM 1% | [7]; at 11.0 µM 0% | [7]; at 33.0 µM 1% | [7]; at 100.0 µM 5% | [8]; at 1.2 µM 2% | [8]; at 3.7 µM 3% | [8]; at 11.0 µM -6% | [8]; at 33.0 µM 2% | [8]; at 100.0 µM 22% | [9]; at 1.2 µM 0% | [9]; at 3.7 µM -1% | [9]; at 11.0 µM 1% | [9]; at 33.0 µM 4% | [9]; at 100.0 µM 5% | [10]; [17] 6% | [10]; [18] 6% | [11]; at 1.2 µM 0% | [11]; at 3.7 µM 0% | [11]; at 11.0 µM -4% | [11]; at 33.0 µM -13% | [11]; at 100.0 µM -22%
